Assay outcomes as filed in PubChem BioAssay.
Most compounds without a hit are left out; they make up all but 2.3% or so of the library.
GLD-1 RNA inh = GLD-1-TGE RNA interaction inhibition (C. elegans). purified GLD-1 + fluorescein TGE RNA, fluorescence polarization. inhibition, % at 5.96 µM. 320,000 tested, 0.44% active. AID 2280;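 active = percent inhibition above a per-plate cutoff, the plate mean of test compounds plus 3 SD, cut at about 30% in these data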;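 also: 0% = DMSO wells with GLD-1 and probe and 100% = wells lacking GLD-1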
Target sequence (Q17339 whole entry, looked up): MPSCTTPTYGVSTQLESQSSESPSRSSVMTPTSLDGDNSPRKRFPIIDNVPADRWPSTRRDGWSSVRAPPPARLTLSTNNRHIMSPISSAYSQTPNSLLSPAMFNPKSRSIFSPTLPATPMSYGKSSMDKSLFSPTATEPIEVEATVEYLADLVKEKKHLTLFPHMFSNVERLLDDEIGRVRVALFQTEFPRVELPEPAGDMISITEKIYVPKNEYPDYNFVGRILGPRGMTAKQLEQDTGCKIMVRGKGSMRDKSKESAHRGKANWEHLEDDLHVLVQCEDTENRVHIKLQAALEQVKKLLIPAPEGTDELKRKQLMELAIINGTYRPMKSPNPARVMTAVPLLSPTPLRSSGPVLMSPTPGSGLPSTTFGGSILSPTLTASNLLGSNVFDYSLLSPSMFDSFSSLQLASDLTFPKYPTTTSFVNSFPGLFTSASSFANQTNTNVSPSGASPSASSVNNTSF
Mcl1-Noxa inh = disrupts binding of human Mcl-1 to Noxa peptide. Q07820. TR-FRET Mcl-1/Noxa peptide binding, 2 h. inhibition, % at 21.7 µM. 220,000 tested, 1.5% active;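 active = compounds that cut the protein-peptide binding signal by more than 50% relative to plate controls in a single-dose test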;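 also: His-tagged Mcl-1 with rhodamine Noxa BH3 peptide and terbium anti-His antibody; 0% = Mcl-1 plus Noxa peptide wells and 100% = peptide-only wells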
MCL1-BIM inh = MCL1-BIM-BH3 interaction inhibition (human); 320,000 tested, 0.68% active; GST-MCL1 / FITC-Bim-BH3 fluorescence polarization; inhibition, % at 10.9 µM;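 active = inhibition above the mean inhibition of all tested compounds plus 3 SD, set per campaign, cut at about 40% in these data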;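 also: 0% = DMSO wells and 100% = unlabeled Bim-BH3 peptide control; higher means more loss of mP so more displacement of Bim peptide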
Mcl1 Bid PPI = Mcl-1/Bid interaction inhibition. Q07820. TR-FRET Mcl-1/Bid-Dy647 peptide binding, 1536-well. inhibition, % at 21.7 µM. 220,000 tested, 0.97% active. AID 1021;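 active = compounds that cut the binding signal by more than half at the single screening dose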;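 also: His-tagged Mcl-1 with europium anti-His antibody binding Bid BH3 peptide; 0% = Mcl-1 plus peptide wells and 100% = peptide-only wells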
BCLXL inh = Bcl-xL (human) inhibition | inhibition, % at 10.9 µM | GST-Bcl-xL / FITC-Bim BH3 peptide fluorescence polarization | Q07817 | 320,000 tested, 0.7% active;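 active = inhibition above the mean of all tested compounds plus 3 SD, cutoff set per campaign, cut at about 30% in these data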;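 also: 0% = DMSO wells and 100% = unlabeled Bim-BH3 peptide competitor; inhibitors lower millipolarization by displacing the labeled peptide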
Target sequence (Q07817 whole entry, looked up): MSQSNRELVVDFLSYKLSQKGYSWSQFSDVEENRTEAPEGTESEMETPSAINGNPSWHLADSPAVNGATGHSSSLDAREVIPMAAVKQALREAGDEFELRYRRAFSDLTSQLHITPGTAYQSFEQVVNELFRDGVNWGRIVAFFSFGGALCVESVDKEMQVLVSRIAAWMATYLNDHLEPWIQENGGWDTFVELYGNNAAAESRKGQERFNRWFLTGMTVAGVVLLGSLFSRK
Mcl-1 Bim block = disrupts Bim peptide binding to human Mcl-1; 190,000 tested, 0.1% active; inhibition, % at 10 µM; Bead-based flow cytometry, Bim peptide-Mcl-1 binding; Q07820; AID 1009; in the data active = inhibition above about 40%;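 also: 0% = no compound tracer wells and 100% = peptide blocker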
Starred values were filed as active, the others as inactive; . = not tested or not shown; ! = not active in a repeat.

SMILES | GLD-1 RNA inh | Mcl1-Noxa inh | MCL1-BIM inh | Mcl1 Bid PPI | BCLXL inh | Mcl-1 Bim block
O=C(Cc1ccc(-c2ccccc2)cc1)NC1CCCC1 | 6 | 8 | 3 | -10 | -2 | 45*
C#CC[N+](C)(C)CCN1C(=O)C2C(c3ccccc3)C=CC(c3ccccc3)C2C1=O (stereo unspecified) | 4 | 3 | 3 | 2 | 6 | 0
COc1cccc(-c2cc(C(=O)Nc3nc4ccccc4s3)c3ccccc3n2)c1 | 0 | -5 | 6 | -1 | 4 | -2
Cc1cc(C(F)(F)F)c(C#N)c(SCC(=O)Nc2nc3ccccc3s2)n1 | 7 | -50 | 6 | -37 | 37* | .
Cc1ccc(NC(=O)CSc2nnc(CCC(=O)O)c(=O)[nH]2)cc1 | 4 | -1 | 7 | -14 | 5 | .
Cc1cc(=O)[nH]c(SCc2csc(-c3ccccc3)n2)n1 | -6 | 11 | -1 | -9 | 0 | -2
COc1ccc(C2NC(=O)c3ccccc3O2)c(OC)c1OC (stereo unspecified) | 0 | 2 | 8 | -9 | 8 | 0
O=[N+]([O-])c1ccc(Oc2ccc(S(=O)(=O)N3CCOCC3)cc2)cc1 | -5 | . | 0 | . | 6 | .
CC(/C=N/n1c(-c2ccco2)n[nH]c1=S)=C\c1ccco1 | 2 | 42 | 19 | -47 | 0 | -3
COc1ccc2[nH]c3c(=O)n(Cc4ccc(C(=O)N5CCCCCC5)cc4)c(=S)[nH]c3c2c1 | 4 | 60* | -3 | -10 | -13 | -3
COc1ccc(-n2c(N)c(C(=O)NCc3ccco3)c3nc4ccccc4nc32)cc1 | 4 | 58* | -6 | -11 | 2 | 3
COc1cccc(NC(=S)N(CCCN2CCOCC2)C(C)c2cc3ccccc3o2)c1 (stereo unspecified) | 1 | 1 | 7 | -41 | 5 | -4
COc1cc(C)c(Br)cc1S(=O)(=O)NCCCN1CCOCC1 | -1 | 12 | 1 | -18 | 0 | -5
CCCOc1ccc(C(=O)Nc2ccc(NC(=O)c3cccs3)cc2)cc1 | -2 | . | 0 | . | 3 | .
O=C(c1ccc2oc(CCCc3ccccc3)nc2c1)N1CCCC(CCCO)C1 (stereo unspecified) | 1 | . | 6 | . | 3 | .
Cc1ccc2nc(-c3ccc(NC(=O)CCN4C(=O)c5ccccc5C4=O)cc3)sc2c1 | 6 | 49 | -7 | 56* | -1 | -2
Cc1ccc(N/C=C/c2onc(C)c2[N+](=O)[O-])cc1 | -18 | -4 | -125 | -56 | -89 | .
CC1CC(C)CN(CCCNC(=O)C2CCCN(c3ncnc4c3nc3n4CCCCC3)C2)C1 (stereo unspecified) | 41* | . | 6 | . | 4 | .
CNC(=O)c1sc(-c2ccccn2)nc1C | -6 | 8 | 7 | -2 | 2 | 59*
C=CCNC(=S)NNC(=O)c1ccc([N+](=O)[O-])cc1 | -4 | 68* | 16 | -13 | 8 | 0
CCN(C(=O)CSc1nc2ccccc2c(=O)n1-c1ccccc1F)C1CCS(=O)(=O)C1 (stereo unspecified) | 3 | . | . | . | . | .
CCN(CC)S(=O)(=O)c1ccc(C)c(NC(=O)CN2CCN(C)CC2)c1 | -3 | 33 | -4 | 65* | 6 | .
Cc1ccc(OCC(=O)N2CCOCC2)c([N+](=O)[O-])n1 | 3 | 2 | -4 | -26 | -4 | .
COc1ccc(-n2c(N)c(-c3nc4ccccc4n3C)sc2=S)cc1 | -2 | 89* | 2 | -7 | 6 | -3
COc1ccc2[nH]c3c(c2c1)CCn1c-3nc2sc(C(=O)Nc3ccccc3)c(C)c2c1=O | . | 54* | . | 75* | . | 0
SMILES | GLD-1 RNA inh | Mcl1-Noxa inh | MCL1-BIM inh | Mcl1 Bid PPI | BCLXL inh | Mcl-1 Bim block
COc1cc(/C=N/Nc2ccc(F)cc2F)cc(OC)c1O | 6 | 62* | 26 | -76 | 17 | 9
CCN(CC)S(=O)(=O)c1cccc(C(=O)N/N=C/c2cccc(O)c2O)c1 | -2 | 25 | 20 | -56 | 7 | -2
CCOC(=O)Nc1ccc2c(c1)N(C(=O)OCCN(C)C)c1ccccc1CC2 | 1 | 26 | 1 | 76*! | 6 | 0
CCCCC1=CC2=C(c3ccco3)C(=O)C(C)(OC(=O)c3ccc(OC)cc3)C(=O)C2=CN1Cc1ccco1 (stereo unspecified) | 22 | 37 | 31 | -94 | 25 | .
CCOc1ccccc1-n1nnnc1SCC(=O)NC(=O)NCc1ccco1 | -4 | 53* | 4 | -83 | -2 | 2
Cc1cc(C)c2c(=O)[nH]c(SCC(=O)c3ccc(F)c(C)c3)nc2n1 | 5 | -225 | -4 | 59* | -2 | -6
COc1cc(CNCc2ccncc2)cc(Br)c1OCc1ccccc1F | 6 | 36 | 11 | 55* | 4 | 0
COc1ccc(CNCC(=O)Nc2sccc2C#N)cc1 | -2 | 53* | -1 | 28 | -2 | -4
C/C(=N\NC(=O)c1ccccc1F)c1ccc2c(c1)Nc1ccccc1S2 | 8 | 62* | -20 | -12 | -9 | 0
O=C(NCC1CCCO1)c1sc2ccccc2c1Cl (stereo unspecified) | -2 | 8 | 4 | -4 | 2 | -3
CC1=CC(=C2C(=O)c3ccccc3C2=O)C=C(C)N1Cc1ccco1 | -2 | 64* | 14 | -18 | 8 | 4
COc1ccc(-c2ncc3ccccn23)cc1OC | -6 | 22 | 1 | 51* | 2 | 0
CN(C)c1ccc(/C=N/NC(=O)c2ccc(NC(=O)c3ccccc3)cc2)cc1 | 17 | 31 | 33 | -77 | 32* | .
Cc1cc(C)cc(OCC(=O)Nc2ccc(N3CCCC3)cc2)c1 | 4 | 67* | 12 | 5 | 3 | 9
NC(=O)c1ccc(Oc2cccc3cccnc23)c([N+](=O)[O-])c1 | 6 | 34 | 29 | -40 | 33* | 2
COc1ccc(-c2csc(NC(=O)CSc3nc(C)cs3)n2)cc1 | 3 | 9 | 5 | -10 | 5 | -4
CCOc1cc(Br)c(C(=O)O)cc1OC | 3 | 1 | -1 | -13 | -5 | 0
O=C(CN(C(=O)CNC(=O)c1ccco1)c1ccc2c(c1)OCCO2)NC1CCCC1 | -4 | 9 | 8 | -48 | 3 | 3
CCOc1ccc(C(=O)NC(=S)Nc2ccccc2N2CCC(C)CC2)cc1[N+](=O)[O-] | 1 | 0 | 2 | -22 | 3 | -1
COc1ccc(N2C(=O)[C@@H]3[C@H](C2=O)[C@H](C(=O)c2ccc(OC(C)=O)cc2)N2N=CC=C[C@@H]32)cc1 | 2 | 8 | 2 | -46 | 7 | 4
O=C(Cn1cnc2cc([N+](=O)[O-])ccc2c1=O)Nc1ccc2c(c1)CCC2 | -9 | 17 | -4 | -2 | 0 | 7
Cc1ccc(NC(=O)CSc2nnc(C)c(=O)n2N)c(C)c1 | 8 | 9 | -21 | -19 | -8 | -4
